According to PubChem BioAssay (Tox21):
Records with an inconclusive call do not appear. Active and inactive are the calls of the source. The call rests on the fitted dose curve.
On the % scale 0 is the no-effect control and ±100 the full control effect.

Assay: p53 small molecule agonists, cell-based qHTS assay with human liver microsomes (AID 1963577);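 further: p53 response element beta-lactamase reporter cells with liver microsomes plus NADPH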
Settings: HCT-116 p53RE-bla with human liver microsomes, ratio, 16 h; series mostly up to 66 µM; activation: at the top concentration
Outline: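 p53RE-bla cells; 5 h settle, 37 C/5% CO2; cpd + HLM 0.5 mg/mL + NADPH 0.5 mg/mL (final); 16 h 37 C; LiveBLAzer 2 h RT dark; fluorescence readout.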
For `COc1ccc(C(=O)/C(Br)=C\C(=O)O)cc1`, the “activation” value was -0.175% (inactive).
For `COc1ccc(-c2cc(=S)ss2)cc1`, the “activation” value was -5.71% [at 30.3 µM] (inactive).
For `O=C(CCCCCCC(=O)Nc1ccccc1)NO`, the “activation” value was -13% [at 30.3 µM] (inactive).
With `c1cc(CN2CCCCC2)cc(OCCCNc2nc3ccccc3s2)c1` the “activation” value was -3.27% [at 30.3 µM] (inactive).
In the case of `O=c1[nH]c2ccccc2n1CCCN1CCN(C(c2ccccc2)c2ccccc2)CC1`, the “activation” value is reported as -5.89% [at 30.3 µM] (inactive).
In the case of `Cc1ccc(O)c(C(C)(C)C)c1`, the Potency is reported as “inactive”.
In the case of `O=C(OC[C@H]1O[C@@H](OC(=O)c2cc(O)c(O)c(OC(=O)c3cc(O)c(O)c(O)c3)c2)[C@H](OC(=O)c2cc(O)c(O)c(OC(=O)c3cc(O)c(O)c(O)c3)c2)[C@@H](OC(=O)c2cc(O)c(O)c(OC(=O)c3cc(O)c(O)c(O)c3)c2)[C@@H]1OC(=O)c1cc(O)c(O)c(OC(=O)c2cc(O)c(O)c(O)c2)c1)c1cc(O)c(O)c(OC(=O)c2cc(O)c(O)c(O)c2)c1`, the activation is reported as -11.4% [at 13.5 µM] (inactive).
In the case of `COc1cc(Nc2c(C#N)cnc3cc(OCCCN4CCN(C)CC4)c(OC)cc23)c(Cl)cc1Cl`, the “activation” value is reported as -15.1% [at 30.3 µM] (inactive).
For `N[C@@H](C(=O)N[C@@H]1C(=O)N2C(C(=O)O)=C(Cl)CS[C@H]12)c1ccccc1`, the activation was 0.17% [at 5.99 µM] (inactive).
For `CCCC(=O)O[C@]1(C(=O)CCl)[C@@H](C)C[C@H]2[C@@H]3CCC4=CC(=O)C=C[C@]4(C)[C@@]3(F)C(=O)C[C@@]21C`, the “activation” value was -9.23% [at 30.3 µM] (inactive).
In the case of `Cc1cccc(O)c1N`, the “activation” value is reported as -7.35% (inactive).
For `CCN(CC)c1ccc(C(=C2C=CC(=[N+](CC)CC)C=C2)c2cc(S(=O)(=O)O)ccc2S(=O)(=O)[O-])cc1`, the “activation” value was -0.438% [at 30.3 µM] (inactive).
With `Cc1cc(O)c2c(c1)C(=O)c1cc(O)cc(O)c1C2=O` the Potency was “inactive”.
